Nine molecules from PubChem BioAssay (NCI) can be followed below.

Holding throughout (assay): NCI-60 one-dose screen, 48 h (100 = growth as untreated, 0 = no growth, -100 = all killed)
What all share (conditions): 10 µM unless noted

Test [1] has as its system NCI-H23 lung.
The subject of test [2] is NCI-H226 lung.
The test system of test [3] is NCI-H322M lung.
Test [4] deals with HOP-62 NSCLC.
The test system of test [5] is NCI-H460 lung.
For test [6], the system named is HOP-92 NSCLC.
Test [7] relates to NCI-H522 lung.
Test [8] deals with A549/ATCC NSCLC.
For test [9], the system named is 786-0 renal.
The subject of test [10] is COLO 205 colon.
Test [11] relates to DU-145 prostate.
Test [12] has as its system K-562 leukemia.
The subject of test [13] is MALME-3M melanoma.
The test system of test [14] is MDA-MB-231 breast.
In test [15] the test system is RXF 393 renal.
The subject of test [16] is SF-268 CNS.
Test [17] has as its system SF-539 CNS.
In test [18] the test system is UACC-257 melanoma.
The subject of test [19] is M14 melanoma.
Test [20] has as its system SF-295 CNS.

The panel holds about 83,000 compounds, 20% with a hit somewhere; the sample as a whole holds those more often.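 For each line, cells grew in 96-well plates with the test compound present at a single concentration for 48 hours.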 A number with no mark means an inactive call. The source made the active and inactive calls. How the source made its calls: active means growth percent below 10; inactive means the rest.

For the molecule `Nc1n[nH]c2ccc([C@@H]3Nc4c(F)cc5[nH]ncc5c4[C@H]4C5CCC(C5)[C@@H]34)cc12` (some centres not stated), the growth in test [1] was 37.8%; in [2] it was 18.4%; in [3], 33.8%; in [4], 37.8%; in test [5] it was 4.8% (active); in [6], 30.5%. The growth was 6.67% (active) in test [7]; 17.1% in test [8]; 40.4% in test [9]; -0.831% (active) in test [10]; 3.59% (active) in test [11]; 13.9% in test [12]. Besides, the growth in test [13] was 32.7%; in [14], 4.87% (active); in [15] it was -0.647% (active); in test [16], 36.1%; in test [17], -39% (active); in [18], 62.1%. The growth in [19] is 9.46% (active).

Regarding `COc1c(B(O)O)cccc1-c1nc2c(F)cc3n[nH]c(C)c3c2c2c1CCCC2`, the growth in test [1] was 17.5%; in test [2], -0.685% (active); in test [3], 27.6%; in test [4], 22%; in [5], 11.7%; in test [6] it was 24.7%. Besides, the growth in [7] is 9.41% (active); in test [8] it was 9.82% (active); in test [9], 19.8%; in test [10], 15.6%; in test [11] it was 15%; in test [12], 17.8%. In addition, the growth in test [13] is 55.9%; in test [14] it was 25.5%; in test [15], -19.3% (active); in test [16] it was 17.5%; in test [17], 4.1% (active); in test [18], 18.8%. Also, the growth in test [19] was 41.1%.

As to `Cc1c(-c2ccc(-c3ccccc3F)cc2)nc2ccc(F)cc2c1C(=O)O`, the growth in [1] is 54.6%; in [2], 65.4%; in [3], 44.5%; in [4], 49.3%; in test [5], 10.6%; in test [6] it was 42.5%. The growth is 34.3% in test [7]; 34.7% in test [8]; 23% in test [9]; 49.2% in test [10]; 42.5% in [11]; 26.3% in test [12]. In addition, the growth is 62.8% in test [13]; 65.2% in [14]; 37.2% in [15]; 50.7% in test [16]; 22.8% in test [20]; 29% in test [17]. The growth in test [18] was 19.8%; in test [19], 53.7%.

For `COc1ccc(-c2nsc3c2NC(=O)CC3c2ccc3c(c2)OCO3)cc1` (configuration not stated), the growth in test [1] is 35.1%; in test [2], 68.4%; in test [3] it was 43.9%; in [4], 31.2%; in test [5], 19.1%; in test [6] it was 2.96% (active). Besides, the growth was -30.1% (active) in test [7]; 26.6% in test [8]; 57.5% in test [9]; -14.4% (active) in test [10]; 14.8% in test [11]; 0.385% (active) in [12]. The growth in [13] is -1.91% (active); in [14], 36%; in test [15], 11.3%; in test [16] it was 42.8%; in [17], -9% (active); in test [18], 60.2%. In addition, in [19], the growth is 18.2%.

With `N=C(N)c1ccc(-c2ccc(-c3cc(Cl)cc(Cl)c3)o2)nc1`, the growth in test [1] is 3.49% (active); in test [2] it was 99.5%; in [3], -30.9% (active); in [4], -72.7% (active); in test [5], -78.8% (active); in test [6], 73.3%. The growth in test [7] was -67.4% (active); in [8] it was -68.8% (active); in test [9], -64.9% (active); in test [10], -76.6% (active); in [11], -91.9% (active); in test [12] it was -65.6% (active). For the same molecule, the growth was -58.9% (active) in test [13]; -77.3% (active) in test [14]; 67% in [15]; -67.1% (active) in test [16]; -90.9% (active) in test [17]; -81.1% (active) in test [18]. For the same molecule, the growth in test [19] was -76.4% (active).

For `COc1ccc(-c2n[nH]nc2-c2cc(OC)c3c(c2)OCO3)cc1`, the growth is 10.4% in test [1]; 69.1% in test [2]; 13.9% in test [3]; 18.5% in [4]; 7.77% (active) in test [5]; 29% in test [6]. For the same molecule, the growth is -51.6% (active) in test [7]; 13.9% in test [8]; 20.5% in test [9]; -93.1% (active) in test [10]; -4.79% (active) in test [11]; -11% (active) in test [12]. Also, the growth in test [13] was 34%; in test [14], -25.9% (active); in test [15], 19.1%; in [16], 16.7%; in test [17] it was -39.7% (active); in [18] it was 68%. Moreover, the growth in test [19] is 8.15% (active).

Regarding `CC(C)OC(=O)c1ccc([N+](=O)[O-])cc1`, the growth is 103% in test [1]; 106% in test [2]; 111% in test [3]; 110% in test [4]; 109% in test [5]; 84.1% in test [6]. The growth in test [7] is 105%; in test [8], 101%; in test [9], 109%; in test [10] it was 123%; in test [11] it was 116%; in test [12], 117%. In addition, the growth in [13] was 131%; in [14], 102%; in [15], 116%; in test [16], 119%; in test [17], 112%; in test [18], 101%. In addition, the growth in [19] was 108%.

Consider `C/C(=N\NC(=S)Nc1ccccc1)c1ccccn1`, for which the growth in test [1] was 59.8%; in [2], 21.3%; in test [3], 20.9%; in test [4], 41.4%; in test [5] it was 17.3%; in test [6], 37.1%. Further, the growth in test [7] is 12.6%; in [8] it was 45.7%; in [9], 32.6%; in [10], 25.6%; in test [11], 57.5%; in [12], 23.6%. Besides, the growth in test [13] was 31.3%; in [14], 30.8%; in [15] it was 12.2%; in test [16] it was 43.3%; in test [17] it was 19.6%; in [18], 17.6%. In test [19], the growth is 24.1%.

`CC(C)CC(NC(=O)C(CCCN=C(N)N)NC(=O)OCc1ccccc1)C(=O)NC(CNC(=O)/C=C/c1ccccc1)C(C)C` (configuration not stated): the growth in test [1] was 109%; in test [2], 100%; in test [3], 104%; in test [4], 107%; in test [5], 108%; in test [6], 89.2%. The growth in [7] is 98.7%; in [8], 108%; in [9], 101%; in [10] it was 117%; in [11], 107%; in [12], 92.3%. Further, the growth was 107% in test [13]; 109% in [14]; 107% in test [15]; 107% in test [16]; 96.4% in [17]; 107% in test [18]. The growth in [19] is 106%.
